These sequences were tested on PPARg:RXRa 90nM:30nM, anti-RXR (NR concentration 90 nM, RXRa partner concentration 30 nM) (assay: PBM binding z-score (relative to random genomic background probes); higher = stronger binding; sequences stand for … in GC…GCGATTGACAGCGTAGAATGAAGG).
How it was run: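 For binding z-scores, the reference was random background probes on custom Agilent 4×180K protein-binding microarrays. These arrays were incubated 1 h with ligand-free nuclear receptor dimers in PBS pH 7.4, 2% milk, 0.02% Triton X-100, 1 mM DTT, 0.2 mg/mL BSA and 0.4 mg/ml salmon testes DNA. Fluorescence was scanned after antibody detection of each partner (one per run) and regression-normalized.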

Row | Sequence | PBM binding z-score
1 | CGTCAGAGTTCAAGGTAACGTAACAGAAAGCAGC | 2.39
2 | ATCTCTAGGTAACTAAGTTCAGTGAATGCCGAAC | 0.816
3 | GCGACTGCGGCAAAGCAGGTTACCATAAGGTTGG | -0.92
4 | GCTGCTAGATCAGGTTGGTCAGCTAACGGGTACG | -0.926
5 | CCTCGGAGTACAGAAGGTCAGAGCTGTCCGCTTT | 0.4
6 | TTACCAAGGTGAAGGTCTTTGATCCCTCTGTAGA | 2.12
7 | TAGCCTAGGACATTCAGGGGCCAGTATAGAAAGC | -0.409
8 | GCGACTGGGGCATTAGCAGGTTACCATAACTTAA | 0.0308
9 | ATACCACGGTGATCGTGAGGTCGTTGATACTAAC | 0.19
10 | TCTGCTAGGTCAGTTGGTCAGCTTACGAGCTGCC | 1.39
11 | TCGAGTAGGTTAGTCGGGACATTCAGCCAACATA | 0.955
12 | GCAGACAGGTGAAACGCAGGTAAGTCAGGGTGGC | -0.534
13 | GCAGACAGGTGAAACGCCGGTAACTCAGGGTGGC | -0.552
14 | TCATATAAGTAAATGCTAGGTGAAAGTCCGATCT | 3.6
15 | TCATATAGGTAAAGGTGATAGTCGAACGATATGA | 3.51
16 | CCTTACGGGTCAACGTTATAGCACGGGTGGTACG | 3.43
17 | TAGCCTAGGTCAGATCGGGCCAGTACACGCTATA | -0.0312
18 | AGAACGAGGCCACGCTGAGTTGATAGCAGAGTAG | 0.189

Reference: the supplement of paper PMC6555819
